From PubChem BioAssay (NCI)
Compounds without any hit were thinned out: in the full panel of roughly 79,000, 15% have a hit. A number with no mark means an inactive call. The source made the active and inactive calls. Cut-off read from the data, not from the text of the source: active = growth inhibition above about 70%; inactive = the rest.

experiment: NCI Yeast Anticancer Drug Screen. Data for the sgs1 mgt1 strain (AID 161);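 note: 0% = growth of cultures given vehicle only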; settings: S. cerevisiae sgs1 mgt1 strain, at 50.0 µM (retest, dose inferred, filed as 5.0), active compounds read high
In short: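 Yeast cells carrying a defined DNA-repair defect were exposed to test compounds. Growth inhibition was measured relative to vehicle-treated controls.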

| Structure (SMILES) | growth inhibition |
| --- | --- |
| CCOC(=O)c1c(N)sc2c1CCCCC2 | 1% |
| CCCCC(O)CCCC | 9% |
| Nc1nn2c(C(Br)Br)cc(C(Br)Br)nc2c1[N+](=O)[O-] | 100% (active) |
| COC(=O)c1n[nH]c(C(C)C)c1N=NN(C)C | 96% (active) |

same assay, conditions: S. cerevisiae sgs1 mgt1 strain, at 50.0 µM, active compounds read high

| Structure (SMILES) | growth inhibition |
| --- | --- |
| O=[N+]([O-])c1ccc(N2N=NC(CN3CCOCC3)C2N2CCOCC2)cc1 (configuration not stated) | 47.5% |
| FC(F)(F)c1ccccc1NC(=S)SCc1ccco1 | 87.7% (active) |
| O=C(c1ccc(Cl)cc1)C1N=NCC1c1ccccc1 (configuration not stated) | 29.2% |
| COc1cc(C2c3cc4c(cc3[C@@H](OCCN)[C@H]3COC(=O)C23)OCO4)cc(OC)c1O (some centres not stated) | 69.5% |
| CC(C)(C)c1cc2c(c(C(C)(C)C)c1O)CC(=O)O2 | 57.8% |
| CCCCCCCCCCCCCCCCCCSSCCCCCCCCCCCCCCCCCC | -0.8% |
| c1ccc2c(c1)OCC(CNCCNCC1COc3ccccc3O1)O2 (configuration not stated) | 87.5% (active) |
| CC(=O)C(C(C)=O)C1C=CC=CC=C1 | 91.8% (active) |
| c1ccc2c(c1)ccc1c[n+]3c4ccccc4ccc3n12 | 68% |
| CC(=O)C(=C(I)I)c1ccccc1 | 73.7% (active) |
| O=C1c2ccccc2CN1Cc1ccc(Cl)c(Cl)c1 | 93.1% (active) |
| CC1CC(N)=NC1C(=O)NCCC#N (configuration not stated) | 64.1% |
| CC(=O)CC(C)=NCCN=C(C)CC(C)=O.[Pd] | 94.3% (active) |
| CCOc1ccccc1NC1=C(Cl)C(=O)c2ccccc2C1=O | 98% (active) |
| CCN1C2=NCCN2S(=O)(=O)c2ccccc21 | -27.9% |
| O=C(Cc1nc2ccccc2s1)C(=O)Nc1ccc(Cl)cc1 | 17.5% |
| O=C(CCn1[nH]c(=O)c(Cl)c(Cl)c1=O)NNc1ccc([N+](=O)[O-])cc1[N+](=O)[O-] | -12.9% |
| COc1cccc(C2c3cc4c(cc3OC(NNc3ccccc3)C2C)OCO4)c1OC (configuration not stated) | 44% |
| COc1ccc(-c2cc3ccccc3c(=O)n2Cc2ccccc2)cc1 | 83.7% (active) |
| CN(C)CCCNCC(=O)Nc1ccc(S(=O)(=O)c2ccc(NC(=O)CNCCCN(C)C)cc2)cc1 | 97.2% (active) |

| Structure (SMILES) | growth inhibition |
| --- | --- |
| O=C1NN=C(c2ccc(Cl)cc2)CC1C1C(=O)N(c2ccccc2)N=C1c1ccccc1 (configuration not stated) | 99.3% (active) |
| Cc1ccc(S(=O)(=O)NCCSSCCNS(=O)(=O)c2ccc(C)cc2)cc1 | 96.6% (active) |
| O=C(CC(=O)c1ccccc1)CC(=O)c1ccccc1Br | 6.6% |
| Nc1ncc2ccccc2c1-c1ccc(NC(=O)CCCl)cc1 | 31.6% |
| CC1=NC(=Cc2cccc(Cl)c2)C(=O)N1n1c(-c2ccccc2)nc2ccccc2c1=O | 79.4% (active) |
| CCCOC(=O)CCCC(=O)N(CC)CC | -25.1% |
| C=C1C(=O)[C@@]23CC[C@H]4[C@@](C)(CCC[C@@]4(C)C(=O)OC)[C@@H]2CC[C@]1(O)C3 | 94% (active) |
| CCCCN(CCCC)CCC(=O)c1ccc2c(ccc3ccccc32)c1 | 98.8% (active) |
| CC1CCC2(C)C(CC=C(C=O)C2(O)C=O)C12CO2 (configuration not stated) | 94.5% (active) |
| CN(C)CC1CC/C(=C\c2ccc(Cl)c(Cl)c2)C1=O (configuration not stated) | 92.4% (active) |
| CCS(=O)(=O)c1ccc(NC(=O)OC2CCCCCCC2)cc1 | 65.5% |
| CC(=O)OC1CCCCCCCCCCC12OCCO2 (configuration not stated) | 73.5% (active) |
| CC(=O)OCc1cc2c(s1)C(=O)c1sccc1C2=O | 88.8% (active) |
| O=C1C=CC(=O)c2nc3ccccc3nc21 | 50.6% |
| Cc1ccccc1C1c2c(C)cccc2C(=O)CC1CC(=O)O (configuration not stated) | 82.3% (active) |
| CCOC(=O)c1c(N)sc2c1CCCCC2 | 52% |
| CCCCC(O)CCCC | 15.8% |
| Nc1nn2c(C(Br)Br)cc(C(Br)Br)nc2c1[N+](=O)[O-] | 99.5% (active) |
| COC(=O)c1n[nH]c(C(C)C)c1N=NN(C)C | 99% (active) |

experiment: NCI Yeast Anticancer Drug Screen. Data for the cln2 rad14 strain (AID 165);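 note: 0% = growth equal to vehicle treated cultures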; settings: S. cerevisiae cln2 rad14 strain, at 5.0 µM (retest, dose inferred, filed as 0.5), active compounds read high
In short: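 Relative to vehicle controls, growth inhibition of compound-treated cln2 rad14 yeast was recorded.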

| Structure (SMILES) | growth inhibition |
| --- | --- |
| O=[N+]([O-])c1ccc(N2N=NC(CN3CCOCC3)C2N2CCOCC2)cc1 (configuration not stated) | 0% |
| FC(F)(F)c1ccccc1NC(=S)SCc1ccco1 | -4% |
| O=C(c1ccc(Cl)cc1)C1N=NCC1c1ccccc1 (configuration not stated) | 4% |
| COc1cc(C2c3cc4c(cc3[C@@H](OCCN)[C@H]3COC(=O)C23)OCO4)cc(OC)c1O (some centres not stated) | 29% |
| CC(C)(C)c1cc2c(c(C(C)(C)C)c1O)CC(=O)O2 | 23% |
| CCCCCCCCCCCCCCCCCCSSCCCCCCCCCCCCCCCCCC | -4% |
| c1ccc2c(c1)OCC(CNCCNCC1COc3ccccc3O1)O2 (configuration not stated) | 45% |
| CC(=O)C(C(C)=O)C1C=CC=CC=C1 | -59% |
| c1ccc2c(c1)ccc1c[n+]3c4ccccc4ccc3n12 | 57% |
| CC(=O)C(=C(I)I)c1ccccc1 | 8% |
| O=C1c2ccccc2CN1Cc1ccc(Cl)c(Cl)c1 | -1% |
| CC1CC(N)=NC1C(=O)NCCC#N (configuration not stated) | 14% |
| CC(=O)CC(C)=NCCN=C(C)CC(C)=O.[Pd] | -5% |
| CCOc1ccccc1NC1=C(Cl)C(=O)c2ccccc2C1=O | 99% (active) |
| CCN1C2=NCCN2S(=O)(=O)c2ccccc21 | 14% |
| O=C(Cc1nc2ccccc2s1)C(=O)Nc1ccc(Cl)cc1 | 2% |
| O=C(CCn1[nH]c(=O)c(Cl)c(Cl)c1=O)NNc1ccc([N+](=O)[O-])cc1[N+](=O)[O-] | -2% |
| COc1cccc(C2c3cc4c(cc3OC(NNc3ccccc3)C2C)OCO4)c1OC (configuration not stated) | 11% |
| COc1ccc(-c2cc3ccccc3c(=O)n2Cc2ccccc2)cc1 | 6% |
| CN(C)CCCNCC(=O)Nc1ccc(S(=O)(=O)c2ccc(NC(=O)CNCCCN(C)C)cc2)cc1 | 7% |

| Structure (SMILES) | growth inhibition |
| --- | --- |
| O=C1NN=C(c2ccc(Cl)cc2)CC1C1C(=O)N(c2ccccc2)N=C1c1ccccc1 (configuration not stated) | 88% (active) |
| Cc1ccc(S(=O)(=O)NCCSSCCNS(=O)(=O)c2ccc(C)cc2)cc1 | -6% |
| O=C(CC(=O)c1ccccc1)CC(=O)c1ccccc1Br | -3% |
| Nc1ncc2ccccc2c1-c1ccc(NC(=O)CCCl)cc1 | -1% |
| CC1=NC(=Cc2cccc(Cl)c2)C(=O)N1n1c(-c2ccccc2)nc2ccccc2c1=O | 16% |
| CCCOC(=O)CCCC(=O)N(CC)CC | -5% |
| C=C1C(=O)[C@@]23CC[C@H]4[C@@](C)(CCC[C@@]4(C)C(=O)OC)[C@@H]2CC[C@]1(O)C3 | 54% |
| CCCCN(CCCC)CCC(=O)c1ccc2c(ccc3ccccc32)c1 | 21% |
| CC1CCC2(C)C(CC=C(C=O)C2(O)C=O)C12CO2 (configuration not stated) | 99% (active) |
| CN(C)CC1CC/C(=C\c2ccc(Cl)c(Cl)c2)C1=O (configuration not stated) | 37% |
| CCS(=O)(=O)c1ccc(NC(=O)OC2CCCCCCC2)cc1 | -50% |
| CC(=O)OC1CCCCCCCCCCC12OCCO2 (configuration not stated) | 1% |
| CC(=O)OCc1cc2c(s1)C(=O)c1sccc1C2=O | 11% |
| O=C1C=CC(=O)c2nc3ccccc3nc21 | -1% |
| Cc1ccccc1C1c2c(C)cccc2C(=O)CC1CC(=O)O (configuration not stated) | -41% |
| CCOC(=O)c1c(N)sc2c1CCCCC2 | -53% |
| CCCCC(O)CCCC | 3% |
| Nc1nn2c(C(Br)Br)cc(C(Br)Br)nc2c1[N+](=O)[O-] | 99% (active) |
| COC(=O)c1n[nH]c(C(C)C)c1N=NN(C)C | -11% |
